The results in this text go back to publication PMC4336329 (PLoS ONE, 2015).

Molecules are shown by their SMILES. Among all 310,000 compounds or so, about 14,000 (4.5%) showed an effect of 50% or more. Effects have a minus sign here. For the sample, strong results were picked, then their nearest neighbours and some compounds at random.
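Note: peak tail current of the secondary pulse compared with the same well before compound.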

human ether-à-go-go-related gene (hERG) potassium channel, sequence (Q12809 whole entry, looked up): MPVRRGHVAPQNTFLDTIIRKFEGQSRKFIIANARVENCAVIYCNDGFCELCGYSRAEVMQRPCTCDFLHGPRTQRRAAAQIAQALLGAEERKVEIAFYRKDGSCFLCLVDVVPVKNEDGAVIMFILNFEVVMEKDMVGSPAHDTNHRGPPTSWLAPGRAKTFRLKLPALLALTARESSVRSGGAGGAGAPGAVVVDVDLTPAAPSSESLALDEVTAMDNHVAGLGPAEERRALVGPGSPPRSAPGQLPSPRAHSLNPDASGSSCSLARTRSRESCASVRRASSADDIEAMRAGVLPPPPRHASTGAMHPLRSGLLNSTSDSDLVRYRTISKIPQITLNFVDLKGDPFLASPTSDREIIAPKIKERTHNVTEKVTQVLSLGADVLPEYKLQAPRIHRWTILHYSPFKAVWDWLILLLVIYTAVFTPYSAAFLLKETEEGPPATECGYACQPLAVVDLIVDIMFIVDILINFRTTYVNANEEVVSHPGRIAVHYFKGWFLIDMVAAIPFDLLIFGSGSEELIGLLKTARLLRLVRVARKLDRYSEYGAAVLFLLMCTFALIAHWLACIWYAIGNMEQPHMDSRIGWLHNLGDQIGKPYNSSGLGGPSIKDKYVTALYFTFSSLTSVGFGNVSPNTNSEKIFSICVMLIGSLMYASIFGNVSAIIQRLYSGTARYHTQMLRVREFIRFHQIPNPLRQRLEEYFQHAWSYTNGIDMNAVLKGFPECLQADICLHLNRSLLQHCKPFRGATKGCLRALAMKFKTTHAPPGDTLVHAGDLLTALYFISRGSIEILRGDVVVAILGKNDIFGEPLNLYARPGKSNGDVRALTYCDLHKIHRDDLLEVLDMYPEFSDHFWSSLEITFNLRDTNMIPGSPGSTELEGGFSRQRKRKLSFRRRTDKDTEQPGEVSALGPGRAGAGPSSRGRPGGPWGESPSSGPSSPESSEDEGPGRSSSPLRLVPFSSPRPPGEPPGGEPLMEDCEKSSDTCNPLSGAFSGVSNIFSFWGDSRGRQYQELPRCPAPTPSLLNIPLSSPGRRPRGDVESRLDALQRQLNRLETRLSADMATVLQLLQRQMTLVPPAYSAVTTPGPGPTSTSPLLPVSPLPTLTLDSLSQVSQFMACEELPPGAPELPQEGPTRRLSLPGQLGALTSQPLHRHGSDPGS

The assay addresses human ether-à-go-go-related gene (hERG) potassium channel (human, UniProt Q12809). The assay is described as follows: primary screen, population patch clamp on CHO cells stably expressing hERG; higher = less effect of the substance.
With `O=C(Nc1cccc(S(=O)(=O)N2CCCC2)c1)c1ccccc1OC(F)F`, the “hERG current change (%, negative = inhibition) at 10uM” value stood at -13.7%.

`Cc1ccc(C)c(N2CCN(CCCNC(=O)CCn3c(=O)c4cccn4c4cccnc43)CC2)c1`: the “hERG current change (%, negative = inhibition) at 10uM” value is -70%.

For the molecule `O=C(O)/C(=C\c1cccc(C(F)(F)F)c1)c1ccc(S(=O)(=O)N2CCCC2)s1`, the “hERG current change (%, negative = inhibition) at 10uM” value was 5.74%.

As for `O=C(NCCO)c1nc(NCCO)c2ccccc2n1`, the “hERG current change (%, negative = inhibition) at 10uM” value was 10.3%.

For `Cn1c(N)c(C(=O)COC(=O)C23CC4CC(CC(C4)C2)C3)c(=O)n(C)c1=O`, the “hERG current change (%, negative = inhibition) at 10uM” value was -22.6%.

In the case of `O=C(CCCNS(=O)(=O)c1cccs1)N1CCN(c2cccc(Cl)c2)CC1`, the “hERG current change (%, negative = inhibition) at 10uM” value is listed as -56.9%.

`COc1ccc(C(=O)NCC(=O)OCC(=O)NC(=O)c2ccc(C(C)(C)C)cc2)cc1OC`: the “hERG current change (%, negative = inhibition) at 10uM” value is on record as -23.7%.

On to `Cc1oc(-c2ccccc2F)nc1CS(=O)(=O)CC(=O)NCc1ccccc1Cl`, for which the “hERG current change (%, negative = inhibition) at 10uM” value is given as -17.9%.

With `COc1ccc(NC(=S)N(C(C)C)C2CCN(C(C)C)CC2)cc1Cl`, the “hERG current change (%, negative = inhibition) at 10uM” value is given as 0.307%.

Regarding `COc1ccc(-c2cc(C(F)(F)F)nc(SCC(=O)N(C)Cc3cnn(C)c3C)n2)cc1OC`, the “hERG current change (%, negative = inhibition) at 10uM” value is listed as -42.4%.

On to `CN(c1ccc(OCC(=O)N2CCCCC2)cc1)S(=O)(=O)c1cccs1`, for which the “hERG current change (%, negative = inhibition) at 10uM” value is listed as -11.2%.

Consider `Cn1c(CN2CCCC2)nc2cc(NC(=O)COc3ccccc3)ccc21`, for which the “hERG current change (%, negative = inhibition) at 10uM” value is given as -34.1%.

As to `O=C(CN1CCN(Cc2ccccc2)CC1)N/N=C/c1ccc(Br)s1`, the “hERG current change (%, negative = inhibition) at 10uM” value was -60%.

Take `COC(=O)COc1ccc2c(-c3cccc([N+](=O)[O-])c3)cc(=O)oc2c1`: the “hERG current change (%, negative = inhibition) at 10uM” value was -31.8%.

Turning to `CC1(C)CC(=O)c2cc(OCC(=O)NCCN3CCCc4ccccc43)ccc2O1`, the “hERG current change (%, negative = inhibition) at 10uM” value is recorded as -47.5%.

Regarding `CC(=O)OC1CC2(C)C(=O)CCC2C2CCc3cc(O)ccc3C12` (stereo not drawn), the “hERG current change (%, negative = inhibition) at 10uM” value is on record as 1.59%.

In the case of `CCn1c(SCc2ccccc2)nnc1-c1ccc(S(=O)(=O)N2CCCCC2)cc1`, the “hERG current change (%, negative = inhibition) at 10uM” value is on record as -36.2%.

Consider `Cc1ccc(C(=O)CSc2ccccc2C(=O)O)cc1`, for which the “hERG current change (%, negative = inhibition) at 10uM” value is on record as 16.9%.

Turning to `O=C(Cn1ncc2c([nH]c3ccccc32)c1=O)N1CCN(c2ccccc2F)CC1`, the “hERG current change (%, negative = inhibition) at 10uM” value is 1.65%.

With `O=C1CCC(C(=O)N2CCCCCC2)CN1CCc1ccc(Cl)cc1` (stereo not drawn), the “hERG current change (%, negative = inhibition) at 10uM” value was found to be -28.9%.

Regarding `COC(=O)c1ccc(NC(=S)NC2CCc3ccccc32)cc1` (stereo not drawn), the “hERG current change (%, negative = inhibition) at 10uM” value is on record as -13.9%.

`COc1ccc(OCC(O)CN2CCN(c3ccc(Cl)cc3)CC2)cc1` (stereo not drawn): the “hERG current change (%, negative = inhibition) at 10uM” value amounted to -30.7%.

Turning to `N=c1sccn1CC(=O)Nc1cc(S(=O)(=O)N2CCCCC2)ccc1Cl`, the “hERG current change (%, negative = inhibition) at 10uM” value was -62.5%.

Regarding `O=C(NCc1ccccn1)c1cccc(S(=O)(=O)Nc2ccccc2Cl)c1`, the “hERG current change (%, negative = inhibition) at 10uM” value was found to be -2.4%.

In the case of `O=C(NCc1nnc2c3ccccc3c(-c3ccccc3)nn12)c1ccc(Cl)cc1`, the “hERG current change (%, negative = inhibition) at 10uM” value is listed as -52.4%.

As to `COc1ccc(Cc2noc(CN3CCN(C4CCc5ccccc5C4)CC3)n2)cc1OC` (stereo not drawn), the “hERG current change (%, negative = inhibition) at 10uM” value was -68.8%.

Consider `COc1ccc(N2CCN(C(=O)CN(c3cccc(OC)c3)S(=O)(=O)c3ccccc3)CC2)cc1`, for which the “hERG current change (%, negative = inhibition) at 10uM” value is listed as -19.4%.

With `CN(C)CCCn1c(=O)n(C2CCCCC2)c(=O)c2c3c(sc21)CCCCC3`, the “hERG current change (%, negative = inhibition) at 10uM” value is given as -53.8%.

Take `O=c1[nH]cnc2cc(-c3ccc(Br)cc3)sc12`: the “hERG current change (%, negative = inhibition) at 10uM” value was found to be 12.3%.

Turning to `CN(CCc1ccccn1)C(=O)Nc1ccc(Cl)cc1`, the “hERG current change (%, negative = inhibition) at 10uM” value is 6.31%.

As for `Cc1cc(NCc2ccccc2)c2ccccc2n1.Cl`, the “hERG current change (%, negative = inhibition) at 10uM” value is on record as -67.5%.

On to `CCOC(=O)c1cnc2c(CC)cccc2c1NCCN1CCOCC1`, for which the “hERG current change (%, negative = inhibition) at 10uM” value was -44.4%.

Take `Cc1ccc(NCc2n[nH]c(=S)n2-c2ccccc2)cc1`: the “hERG current change (%, negative = inhibition) at 10uM” value was determined as 15%.

Take `O=C(NCc1ccco1)c1cc(-c2ccccc2)nc2ccccc12`: the “hERG current change (%, negative = inhibition) at 10uM” value is listed as -16.5%.

As to `CC1(c2ccc(OC(F)F)cc2)NC(=O)N(CC(=O)Nc2ccc(OC(F)F)cc2)C1=O` (stereo not drawn), the “hERG current change (%, negative = inhibition) at 10uM” value was -94.9%.

Turning to `O=C(c1ccco1)N1CCN(S(=O)(=O)c2ccc3c(c2)OCCO3)CC1`, the “hERG current change (%, negative = inhibition) at 10uM” value is -0.283%.

For `COc1cc(C(=O)N2CCC(n3c(C)nc4cc(F)ccc43)CC2)cc(OC)c1OC`, the “hERG current change (%, negative = inhibition) at 10uM” value turned out to be -8.07%.

For `CN1C2CCC1CC(OC(=O)c1c[nH]c3ccccc13)C2.Cl` (stereo not drawn), the “hERG current change (%, negative = inhibition) at 10uM” value is on record as -40.2%.

For `O=c1c2ccccc2nc(N2CCCC2)n1-c1ccccc1`, the “hERG current change (%, negative = inhibition) at 10uM” value is on record as 10.7%.

In the case of `CCOC(=O)C1(C)/C(=N/Nc2ccccc2Cl)C(=O)C(=O)N1c1ccccc1` (stereo not drawn), the “hERG current change (%, negative = inhibition) at 10uM” value turned out to be 6.03%.

For the molecule `O=C(C[n+]1cccc(C(=O)N/N=C/c2ccc(Br)cc2)c1)c1ccccc1`, the “hERG current change (%, negative = inhibition) at 10uM” value is on record as -56.5%.

As for `CC1CCCC(C(=O)O)N1C(=O)CCSC(=O)c1ccccc1` (stereo not drawn), the “hERG current change (%, negative = inhibition) at 10uM” value is -0.246%.

`COC(=O)C1=C(C)N(Cc2ccccc2)C(=O)/C1=C\c1ccco1`: the “hERG current change (%, negative = inhibition) at 10uM” value is on record as 2.06%.

As for `Cc1ccc(NC(=O)c2cccc(N3C(=O)CCC3=O)c2)nc1`, the “hERG current change (%, negative = inhibition) at 10uM” value was 3.86%.

With `O=C(C1COc2ccccc2O1)N1CCCC1` (stereo not drawn), the “hERG current change (%, negative = inhibition) at 10uM” value turned out to be 16.8%.

On to `Nc1c(C(=O)NCc2ccc(F)cc2)c2nc3ccccc3nc2n1CCCN1CCOCC1`, for which the “hERG current change (%, negative = inhibition) at 10uM” value is reported as 0.0395%.

Take `CCc1ccc(C(=O)COC(=O)CNC(=O)Cc2ccccc2)cc1`: the “hERG current change (%, negative = inhibition) at 10uM” value turned out to be 0.382%.

`CCN1CCN(C(=S)Nc2ccc([N+](=O)[O-])cc2)CC1`: the “hERG current change (%, negative = inhibition) at 10uM” value turned out to be -26.6%.

Regarding `COc1ccc(CCNC(=O)c2ccc3nc(-c4ccco4)c(-c4ccco4)nc3c2)cc1OC`, the “hERG current change (%, negative = inhibition) at 10uM” value is listed as -0.346%.

For the molecule `Cc1ccc(-c2cn3nc(C)c(C)nc3n2)cc1`, the “hERG current change (%, negative = inhibition) at 10uM” value is listed as -6.47%.

For `Nc1ccccc1-c1nnc(-c2ccc(-c3ccccc3)cc2)o1`, the “hERG current change (%, negative = inhibition) at 10uM” value was 10.1%.

Turning to `COc1ccc(NC(=O)N2CCC(C(=O)c3ccc(F)cc3)CC2)cc1`, the “hERG current change (%, negative = inhibition) at 10uM” value is on record as -18.6%.

Turning to `CCCOc1ccccc1N/C(=N/c1nc(C)cc(C)n1)NC(=O)COc1ccc(OC)cc1`, the “hERG current change (%, negative = inhibition) at 10uM” value worked out at -10%.

As for `COc1ccc(-c2cc(C(=O)Nc3cc(C)on3)no2)cc1`, the “hERG current change (%, negative = inhibition) at 10uM” value was 19.9%.
